# According to the OligoGym collection:
# Legend:
# Experiment in all cases: pooled miR-30 sensor sort-seq; sequence = guide strand
# Conditions in all cases: shRNA
# KPRP = target: KPRP
# KRT33B = target: KRT33B
# KRT2 = target: KRT2
# KRT75 = target: KRT75
# KRI1 = target: KRI1
# KRT86 = target: KRT86
# KRT79 = target: KRT79
# KRT85 = target: KRT85
# KRTAP13-1 = target: KRTAP13-1
# KRTAP13-2 = target: KRTAP13-2
# Note: reference of the scale not given here.
sequence,measurement,setting,value
TGGTCTTAGACTGACATTGAGC,sensor-assay potency score (higher = more potent),KPRP,-1.69
TAGACTGACATTGAGCCTGGCC,sensor-assay potency score (higher = more potent),KPRP,0.158
TTTTCCAGAGAGTATCGCAGGT,sensor-assay potency score (higher = more potent),KRT33B,0.0207
TTGGACTGCAACTCCACCTTTA,sensor-assay potency score (higher = more potent),KRT2,-0.149
TTGATCTCCGGCTTCCACCAGA,sensor-assay potency score (higher = more potent),KRT2,-0.146
TCCGTCTGGTACTTGGTTCTGA,sensor-assay potency score (higher = more potent),KRT33B,-0.6
TTTGATGAAATGGTGCTGCTTG,sensor-assay potency score (higher = more potent),KRT2,0.566
TTCCACAACATCCTGCATGTTC,sensor-assay potency score (higher = more potent),KRT75,0.126
TTTGTAAAAGTCCCGCTCCTGC,sensor-assay potency score (higher = more potent),KRI1,-0.976
TTTTCACATGCATTGGTGGTGG,sensor-assay potency score (higher = more potent),KRT33B,0.0181
TTTCAGAAACTCAATTTCCTGG,sensor-assay potency score (higher = more potent),KRT2,-0.272
ATGTCCTCGTAGTCCAGCCGGT,sensor-assay potency score (higher = more potent),KRI1,-1.51
ATACTGATTCCTGGTCTCGTTC,sensor-assay potency score (higher = more potent),KRT33B,-1.38
TTGACTCCAAACCTGTTGCTGG,sensor-assay potency score (higher = more potent),KRT75,-0.175
TCGATCTGCACCACCAGCCTGG,sensor-assay potency score (higher = more potent),KRT33B,-0.584
TAGGACTGCAGCTGCTCCGAGC,sensor-assay potency score (higher = more potent),KRT33B,-1.39
TTAATTTCATCTTCGTACCTGA,sensor-assay potency score (higher = more potent),KRT75,0.609
TTGCACATTCTTACACTGCTTC,sensor-assay potency score (higher = more potent),KRT2,0.204
TTCTGCAGTGAGCCCATCCAGA,sensor-assay potency score (higher = more potent),KRT2,-1.13
TTGGTTCTGAAGTCATCTGCAG,sensor-assay potency score (higher = more potent),KRT33B,0.243
TTGAGCTCTTCCTGCTTCTTTG,sensor-assay potency score (higher = more potent),KRI1,-1.32
TTGTCGATCTGCACCACCAGCC,sensor-assay potency score (higher = more potent),KRT33B,-0.512
TGGTTCTGAAGTCATCTGCAGC,sensor-assay potency score (higher = more potent),KRT33B,-1.53
TACTTTCCGCAGCTTCTCCAGC,sensor-assay potency score (higher = more potent),KRI1,-0.735
TATCTTGATCTCTTTCAGGCTG,sensor-assay potency score (higher = more potent),KRT2,0.155
TTCTGAAGTCATCTGCAGCCAG,sensor-assay potency score (higher = more potent),KRT33B,-0.402
TTTCACATGTGTAACAGACGGG,sensor-assay potency score (higher = more potent),KRT75,0.696
TTCACATTCTGGATCTCTGGGT,sensor-assay potency score (higher = more potent),KRT2,0.038
TTCTTTAGGGAGCACCACCGGT,sensor-assay potency score (higher = more potent),KRI1,-1.34
TTTGTTGAGGATGTAATCCCGC,sensor-assay potency score (higher = more potent),KRI1,-0.152
TTTCCAGAGAGTATCGCAGGTT,sensor-assay potency score (higher = more potent),KRT33B,0.0223
TTGTCAGAGAGGCAGAACTGGC,sensor-assay potency score (higher = more potent),KRT33B,-1.76
TTACTTTCCGCAGCTTCTCCAG,sensor-assay potency score (higher = more potent),KRI1,-1.11
TACACTGCTTCTTCACATGTGC,sensor-assay potency score (higher = more potent),KRT2,0.0185
TAAACCTCCAACACCACCAGGG,sensor-assay potency score (higher = more potent),KRT2,0.275
TTGTGCTTTGACCTCGGCGATG,sensor-assay potency score (higher = more potent),KRT75,-1.35
TTCTCAGACTTGCTGCACAGGA,sensor-assay potency score (higher = more potent),KRT33B,-1.16
TACAGGGGCTTCCTCTTCCTGT,sensor-assay potency score (higher = more potent),KRI1,-0.817
TTTTGATCTGCTCACGCTCTTG,sensor-assay potency score (higher = more potent),KRT2,-1.42
ATAGGCAGCATCTACGTCCTTT,sensor-assay potency score (higher = more potent),KRT75,-0.0293
TTGGTGTCAGTGACACTCTGAT,sensor-assay potency score (higher = more potent),KRT2,-0.228
ATTGTCGATCTGCACCACCAGC,sensor-assay potency score (higher = more potent),KRT33B,-1.36
TTAATAGACACATTCCAGGGAG,sensor-assay potency score (higher = more potent),KRT75,0.363
TTTATTGGAAACACAGAGTGAA,sensor-assay potency score (higher = more potent),KRT86,0.556
TTAACCTTCCCTCCCATCCTAC,sensor-assay potency score (higher = more potent),KRT79,-1.2
TTGAAACACAGATCGAGACAAC,sensor-assay potency score (higher = more potent),KRT85,-0.784
TTGCCATGCAGATCCATCCGGC,sensor-assay potency score (higher = more potent),KRT79,-0.416
TTGACTATGACCGAGGTGTCTG,sensor-assay potency score (higher = more potent),KRT85,-0.0564
TTAGTTTTTCAGAAGCTCTTGA,sensor-assay potency score (higher = more potent),KRT86,0.521
TTCACATGTGTAACAGACGGGT,sensor-assay potency score (higher = more potent),KRT75,-0.549
TTGCTGTTGCTGGGGACGCTAC,sensor-assay potency score (higher = more potent),KRT86,-1.52
TTCTTTAGAACGACAAACTCAT,sensor-assay potency score (higher = more potent),KRT85,0.238
TGACAATGTCATCGTACTGTGC,sensor-assay potency score (higher = more potent),KRT86,-0.56
TTGCTCTCGCAGCAGCGCTGGT,sensor-assay potency score (higher = more potent),KRT85,-1.3
TTCATCTTCGTACCTGACTTTG,sensor-assay potency score (higher = more potent),KRT75,-1
TTATTGGAAACACAGAGTGAAA,sensor-assay potency score (higher = more potent),KRT86,-1.53
TTCATCCTCGTACTTGTTCTTG,sensor-assay potency score (higher = more potent),KRT79,-0.726
TTTATTGAAACACAGATCGAGA,sensor-assay potency score (higher = more potent),KRT85,-0.788
TAGTAGTGCCCACCACCACGTT,sensor-assay potency score (higher = more potent),KRT86,-1.34
TTTGTGGAGTATGTTTGCCGAG,sensor-assay potency score (higher = more potent),KRT79,-0.673
TTGAGCACCACAAACTCGTTCT,sensor-assay potency score (higher = more potent),KRT79,0.422
TTGATCTCGGCAATGATGCAGT,sensor-assay potency score (higher = more potent),KRT86,-0.0305
TTCACTGAATAGCAAGACCTGT,sensor-assay potency score (higher = more potent),KRT85,-0.614
TCAACCTGCACTCCTCGCCTTC,sensor-assay potency score (higher = more potent),KRT75,-1.25
TATTTTGGAGCTAAGTAGGAGT,sensor-assay potency score (higher = more potent),KRT85,-0.047
AACATCGTCATACTGAGCCTTG,sensor-assay potency score (higher = more potent),KRT85,-0.503
TTGATTTCATCCTCGTACTTGT,sensor-assay potency score (higher = more potent),KRT79,0.185
ATTTGTGCTGAATCCACCCTTG,sensor-assay potency score (higher = more potent),KRT79,0.32
ATCTTGACTATGACCGAGGTGT,sensor-assay potency score (higher = more potent),KRT85,-0.378
TAGAACGACAAACTCATTCTCT,sensor-assay potency score (higher = more potent),KRT85,0.106
TCGTACTGTGCCTTGATCTCGG,sensor-assay potency score (higher = more potent),KRT86,0.0587
TTGCCAGTCACAGAAATGCTGA,sensor-assay potency score (higher = more potent),KRT79,-0.931
TATTGTGCTTTGACCTCGGCGA,sensor-assay potency score (higher = more potent),KRT75,-0.108
TTTGCCATGCAGATCCATCCGG,sensor-assay potency score (higher = more potent),KRT79,-0.203
TTGCAAGCTGGAACACTGCTTC,sensor-assay potency score (higher = more potent),KRT75,0.132
TTCTGGTAGAACTGCCACTTGG,sensor-assay potency score (higher = more potent),KRT85,-1.54
ACGGGTGACAATGTCATCGTAC,sensor-assay potency score (higher = more potent),KRT86,-0.601
TCCAGCTCGGCCAACTTGCAGC,sensor-assay potency score (higher = more potent),KRT86,-1.89
TCGCTCTCCAGAAGCTTGCGGT,sensor-assay potency score (higher = more potent),KRT79,-0.966
TCCCTCTGTAGGAACATCCAGA,sensor-assay potency score (higher = more potent),KRT85,-1.53
TTCTCTGCAGCAGTGTGCTTGT,sensor-assay potency score (higher = more potent),KRT79,-0.0157
TTGACCGTAGTGGTCTTCCGCA,sensor-assay potency score (higher = more potent),KRT79,-0.477
TTGGTCTGTAGCAAGAAGACTG,sensor-assay potency score (higher = more potent),KRTAP13-1,-0.458
TAGCGCAGGTAGTCACCACAGG,sensor-assay potency score (higher = more potent),KRTAP13-2,-0.777
